Experiment [1] relates to RAW-Dual. The experiment in a line: NF-kB SEAP reporter activity, fold change vs agonist alone; higher = enhanced NF-kB activity. The gist of the method: (§1)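 Cytotoxic wells were those whose IncuCyte confluency was below 70% of agonist controls in both mask sets. The cells were RAW-Dual macrophages at 50,000 cells/well in DMEM on 384-well plates, dosed with 50 nL of library stock by pin tool, stimulated with a PRR agonist 1 h later, and kept at 37 °C, 5% CO2 for 20 hours. IRF and NF-κB reporter activity, as fold change over agonist-alone wells, came from supernatant read by QuantiLuc luminescence and QuantiBlue absorbance, respectively.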

The subject of experiment [2] is RAW-Dual. The experiment in a line: NF-kB SEAP reporter activity, fold change vs agonist alone; cytotoxicity flag (confluency mask): not cytotoxic; higher = enhanced NF-kB activity. The method in brief:
as §1

Experiment [3] concerns RAW-Dual. The experiment in a line: NF-kB SEAP reporter activity, fold change vs agonist alone; cytotoxicity flag (confluency mask): cytotoxic (confluency <70% of control); higher = enhanced NF-kB activity. The gist of the method:
as §1

Setting [4] is: library stock concentration (final ~1000-fold dilution): 10 mM, cytotoxicity flag (confluency mask): not cytotoxic, agonist: Imiquimod (TLR7) […].
Setting [5] is: library stock concentration (final ~1000-fold dilution): 10 mM, cytotoxicity flag (confluency mask): not cytotoxic, agonist: MPLA (TLR4) […].
Setting [6] is: agonist: ODN 1826 (TLR9) 0.5 ug/mL.
[7] abbreviates: agonist: Pam2CSK4 (TLR2/6) 0.1 ug/mL.
[8] abbreviates: agonist: Pam3CSK4 (TLR2/1) 0.1 ug/mL.

The full ranking holds about 2,900 compounds; the median of “NF-kB SEAP reporter activity, fold change vs agonist alone” is about 0.99, and the highest 2% start at about 2.6. What follows is part of a selection rich in the highest values, with near analogues and random picks from the rest.

`CC1CNC(=O)c2cnn3ccc(nc23)NC(C)c2cc(F)ccc2O1` (stereo unspecified): the entries for the “NF-kB SEAP reporter activity” value in experiment [1] (setting [4]) and in experiment [1] (setting [5]) were 0.753 and 0.916, respectively.
`CC1CNC(=O)c2cnn3ccc(nc23)NC(C)c2cc(F)ccc2O1` (stereo unspecified) (library stock concentration (final ~1000-fold dilution): 10 mM): the “NF-kB SEAP reporter activity” value in experiment [2] (agonist: LPS (TLR4) 0.1 ug/mL) is 1.58; in experiment [2] (setting [6]), 0.9; in experiment [2] (setting [7]), 0.5; in experiment [2] (setting [8]), 0.422.
With `N#CCNC(=O)c1ccc(-c2ccnc(Nc3ccc(N4CCOCC4)cc3)n2)cc1` (library stock concentration (final ~1000-fold dilution): 10 mM), the “NF-kB SEAP reporter activity” value in experiment [2] (agonist: LPS (TLR4) 0.1 ug/mL) came out at 0.233; in experiment [2] (setting [6]) it was 1.01; in experiment [2] (setting [7]), 0.233; in experiment [2] (setting [8]), 1.08.
For `O=C(Nc1ccc(-c2ccnc(Nc3ccc(N4CCOCC4)cc3)n2)cc1)C1CCCN1` (stereo unspecified), the “NF-kB SEAP reporter activity” value in experiment [1] (setting [4]) was 1.6; in experiment [1] (setting [5]), 2.46.
Regarding `O=C(Nc1ccc(-c2ccnc(Nc3ccc(N4CCOCC4)cc3)n2)cc1)C1CCCN1` (stereo unspecified) (library stock concentration (final ~1000-fold dilution): 10 mM), the “NF-kB SEAP reporter activity” value worked out at 1.86 in experiment [2] (agonist: LPS (TLR4) 0.1 ug/mL), 0.272 in experiment [2] (setting [6]), 1.05 in experiment [2] (setting [7]) and 1.67 in experiment [2] (setting [8]).
In the case of `N#Cc1cc(-c2ccnc(Nc3ccc(N4CCOCC4)cc3)n2)ccc1OC1CCOCC1`, the entries for the “NF-kB SEAP reporter activity” value in experiment [1] (setting [4]) and in experiment [1] (setting [5]) were 1.85 and 2.02, respectively.
Consider `N#Cc1cc(-c2ccnc(Nc3ccc(N4CCOCC4)cc3)n2)ccc1OC1CCOCC1` (library stock concentration (final ~1000-fold dilution): 10 mM), for which the “NF-kB SEAP reporter activity” value in experiment [2] (agonist: LPS (TLR4) 0.1 ug/mL) amounted to 0.526; in experiment [2] (setting [6]) it was 1.39; in experiment [2] (setting [7]), 0.463; in experiment [2] (setting [8]), 3.66.
For `N#CCNC(=O)c1ccc(-c2ccnc(Nc3ccc(N4CCOCC4)cc3)n2)cc1`, the “NF-kB SEAP reporter activity” value in experiment [1] (setting [4]) was found to be 1.02; in experiment [1] (setting [5]), 0.925.
For the compound `CN1CCN(CC(=O)N2c3ccccc3C(=O)Nc3cccnc32)CC1.Cl.Cl`, the “NF-kB SEAP reporter activity” value was determined as 0.949 in experiment [1] (library stock concentration (final ~1000-fold dilution): 10 mM water, cytotoxicity flag (confluency mask): not cytotoxic, agonist: Imiquimod (TLR7) […]) and 1.01 in experiment [1] (library stock concentration (final ~1000-fold dilution): 10 mM water, cytotoxicity flag (confluency mask): not cytotoxic, agonist: MPLA (TLR4) […]).
Turning to `CN1CCN(CC(=O)N2c3ccccc3C(=O)Nc3cccnc32)CC1.Cl.Cl` (library stock concentration (final ~1000-fold dilution): 10 mM water), the “NF-kB SEAP reporter activity” value stood at 1.25 in experiment [2] (agonist: LPS (TLR4) 0.1 ug/mL), 1.15 in experiment [2] (setting [6]), 1.16 in experiment [2] (setting [7]) and 1.06 in experiment [2] (setting [8]).
Consider `Cl.O=S(=O)(c1cccc2c(I)cccc12)N1CCCNCC1`, for which the “NF-kB SEAP reporter activity” value is 0.797 in experiment [1] (setting [4]) and 1.12 in experiment [1] (setting [5]).
In the case of `Cl.O=S(=O)(c1cccc2c(I)cccc12)N1CCCNCC1` (library stock concentration (final ~1000-fold dilution): 10 mM), the “NF-kB SEAP reporter activity” value in experiment [2] (agonist: LPS (TLR4) 0.1 ug/mL) was 0.746; in experiment [2] (setting [6]) it was 0.722; in experiment [2] (setting [7]), 0.626; in experiment [2] (setting [8]) it was 0.568.
On to `CONC(=O)Nc1ccc(-c2sc3c(c2CN(C)C)c(=O)n(-c2ccc(OC)nn2)c(=O)n3Cc2c(F)cccc2F)cc1` (library stock concentration (final ~1000-fold dilution): 10 mM), for which the “NF-kB SEAP reporter activity” value in experiment [3] (agonist: LPS (TLR4) 0.1 ug/mL) is 3.39; in experiment [3] (setting [6]), 0.26; in experiment [3] (setting [7]), 1.01; in experiment [3] (setting [8]), 1.88.
`CONC(=O)Nc1ccc(-c2sc3c(c2CN(C)C)c(=O)n(-c2ccc(OC)nn2)c(=O)n3Cc2c(F)cccc2F)cc1`: the “NF-kB SEAP reporter activity” value amounted to 2.02 in experiment [1] (library stock concentration (final ~1000-fold dilution): 10 mM, cytotoxicity flag (confluency mask): cytotoxic (confluency <70% of control), agonist: Imiquimod (TLR7) […]) and 2.5 in experiment [1] (library stock concentration (final ~1000-fold dilution): 10 mM, cytotoxicity flag (confluency mask): cytotoxic (confluency <70% of control), agonist: MPLA (TLR4) […]).
For the compound `CC(C)CCNC(=O)C(CC(C)C)NC(=O)C1OC1C(=O)O` (stereo unspecified), the “NF-kB SEAP reporter activity” value in experiment [1] (setting [4]) was found to be 0.94; in experiment [1] (setting [5]) it was 1.17.
With `CC(C)CCNC(=O)C(CC(C)C)NC(=O)C1OC1C(=O)O` (stereo unspecified) (library stock concentration (final ~1000-fold dilution): 10 mM), the “NF-kB SEAP reporter activity” value worked out at 1.03 in experiment [2] (agonist: LPS (TLR4) 0.1 ug/mL), 1.02 in experiment [2] (setting [6]), 1 in experiment [2] (setting [7]) and 1.19 in experiment [2] (setting [8]).
As to `Br.NC(=O)C(c1ccccc1)(c1ccccc1)C1CCN(CCc2ccc3c(c2)CCO3)C1` (stereo unspecified), the entries for the “NF-kB SEAP reporter activity” value in experiment [1] (setting [4]) and in experiment [1] (setting [5]) were 1.02 and 0.984, respectively.
Regarding `Br.NC(=O)C(c1ccccc1)(c1ccccc1)C1CCN(CCc2ccc3c(c2)CCO3)C1` (stereo unspecified) (library stock concentration (final ~1000-fold dilution): 10 mM), the “NF-kB SEAP reporter activity” value in experiment [2] (agonist: LPS (TLR4) 0.1 ug/mL) was found to be 0.967; in experiment [2] (setting [6]) it was 0.467; in experiment [2] (setting [7]), 0.82; in experiment [2] (setting [8]) it was 0.919.
As to `C=C1CCC2C(C)(CO)C(O)CC[C@@]2(C)[C@@H]1C/C=C1/C(=O)OCC1O` (stereo partly specified), the results for the “NF-kB SEAP reporter activity” value in experiment [1] (setting [4]) and in experiment [1] (setting [5]) were 0.287 and 0.305, respectively.
In the case of `C=C1CCC2C(C)(CO)C(O)CC[C@@]2(C)[C@@H]1C/C=C1/C(=O)OCC1O` (stereo partly specified) (library stock concentration (final ~1000-fold dilution): 10 mM), the “NF-kB SEAP reporter activity” value came to 0.32 in experiment [2] (agonist: LPS (TLR4) 0.1 ug/mL), 0.206 in experiment [2] (setting [6]), 0.0769 in experiment [2] (setting [7]) and 0.161 in experiment [2] (setting [8]).
The matching figures for `CC(C)(C)OC(=O)NC1CCCCC/C=C\C2CC2(C(=O)NS(=O)(=O)C2CC2)NC(=O)C2CC(OC(=O)N3Cc4cccc(F)c4C3)CN2C1=O` (stereo unspecified) (library stock concentration (final ~1000-fold dilution): 10 mM): 1.01, 0.995, 0.808 and 1.03.
For the compound `COc1ccc2c(OC3CC4C(=O)NC5(C(=O)NS(=O)(=O)C6CC6)CC5/C=C\CCCCN(C)C(=O)C4C3)cc(-c3nc(C(C)C)cs3)nc2c1C` (stereo unspecified), the “NF-kB SEAP reporter activity” value in experiment [1] (setting [5]) was 1.03.
Take `COc1ccc2c(OC3CC4C(=O)NC5(C(=O)NS(=O)(=O)C6CC6)CC5/C=C\CCCCN(C)C(=O)C4C3)cc(-c3nc(C(C)C)cs3)nc2c1C` (stereo unspecified) (library stock concentration (final ~1000-fold dilution): 10 mM): the “NF-kB SEAP reporter activity” value turned out to be 3.16 in experiment [2] (agonist: LPS (TLR4) 0.1 ug/mL), 0.926 in experiment [2] (setting [6]), 0.842 in experiment [2] (setting [7]) and 0.952 in experiment [2] (setting [8]).
Take `Cc1cnc(C(=O)NC2CCCCC/C=C\C3CC3(C(=O)NS(=O)(=O)C3CC3)NC(=O)C3CC(Oc4nc5ccccc5c5ccccc45)CN3C2=O)cn1` (stereo unspecified): the “NF-kB SEAP reporter activity” value in experiment [1] (setting [5]) is 0.899.
As for `CC(C)(C)OC(=O)NC1CCCCC/C=C\C2CC2(C(=O)NS(=O)(=O)C2CC2)NC(=O)C2CC(OC(=O)N3Cc4cccc(F)c4C3)CN2C1=O` (stereo unspecified), the “NF-kB SEAP reporter activity” value in experiment [1] (setting [4]) is 0.902; in experiment [1] (setting [5]) it was 1.01.
With `Cc1cnc(C(=O)NC2CCCCC/C=C\C3CC3(C(=O)NS(=O)(=O)C3CC3)NC(=O)C3CC(Oc4nc5ccccc5c5ccccc45)CN3C2=O)cn1` (stereo unspecified) (library stock concentration (final ~1000-fold dilution): 10 mM), the “NF-kB SEAP reporter activity” value in experiment [2] (agonist: LPS (TLR4) 0.1 ug/mL) is 0.973; in experiment [2] (setting [6]) it was 1.05; in experiment [2] (setting [7]) it was 0.744; in experiment [2] (setting [8]) it was 0.617.

The record behind these values is the supplement of paper PMC10037445.
